Laboratory results taken from ChEMBL document CHEMBL3988442, “University of Dundee, Small-Polar-MMV Screening Library” (2021).
About 950 (1.4%) of roughly 69,000 compounds showed an effect of 50% or more. The list comes from a sample in which strong results are over-represented; it also holds similar structures and randomly drawn compounds.

test system: Mycobacterium tuberculosis; assay: Cornell M. t heat shock assay; type: functional, organism-based; set-up: dose or concentration left out as unconfirmed; note: in the data most compounds retested in dose-response had high values

Structure (SMILES) | Percent Effect [%]
Cc1cccc(CN2CCCC2c2cccc(Nc3nccs3)n2)c1 (configuration not stated) | 104
Cc1nc(Nc2ccccn2)cc(C2CCCN2Cc2ncc[nH]2)n1 (configuration not stated) | 21.63
CCCNC(=O)Cn1c(C)nn(C(C)(C)C)c1=O | 11.09
Cc1noc(C)c1CN1CCCC2(CCN(CC3CCCC3)C2)C1.O=C(O)C(F)(F)F (configuration not stated) | -3.039
CC(C)NC(=O)c1sc2ccccc2c1[C@H]1CC[C@H](CN)CC1.Cl | 6.071
c1cnc(N2CCC(c3n[nH]c4ncccc34)C2)nc1 (configuration not stated) | -8.956
CCOCC(=O)Nc1nccn1Cc1ccccc1Cl | 94.36
Cc1noc(C)c1CN1CCO[C@H]2CN(C(=O)N3CCCC3)C[C@H]21.O=C(O)C(F)(F)F | -20.16
O=S(=O)(CCN1CCOC(Cn2cccn2)C1)C(F)(F)F (configuration not stated) | 103.2
CCC(=O)Nc1ccc2c(c1)C1(CCOCC1)CN2CCF.O=C(O)C(F)(F)F | 28.61
Cc1nc(CN2CCC23CCN(C(=O)c2ccco2)CC3)cs1 | -3.59
O=C(O)C(F)(F)F.O=C(O)C(F)(F)F.c1cncc(O[C@H]2CC[C@H]3[C@H]2OCCN3C2CCC2)c1 | -41.43
COc1ccncc1NCc1ccsc1 | -12.4
CC(=O)Nc1ccc(CN2C[C@H]3CC[C@@H]2CN(c2ncccn2)C3)cc1 | 8.779
Cn1c2c(ccc1=O)CCN(Cc1ccoc1)CC2.O=C(O)C(F)(F)F | -16.65
CCOCCCn1c(NC(=O)c2ccnc(C)n2)nc2ccccc21 | 94.99
O=C(CS(=O)(=O)c1ccccn1)NC1CCCc2ccccc21 (configuration not stated) | 34.88
CCN1CCc2c(sc3c2C(=O)NC(/C=C\c2ccccc2)N3)C1 (configuration not stated) | -24.35
c1ccc(-c2cc(CN3CCCC(Cn4cncn4)C3)on2)cc1 (configuration not stated) | -1.952
Cc1ccsc1CN1CCc2nc3ccsc3c(=O)n2CC1.Cl | 3.746
CNC(=O)c1ccc2c(c1)C1(CCN(CCOC)CC1)C(=O)N2.O=C(O)C(F)(F)F | -17.93
CC(=O)c1ccc(NC(=O)NC(C(=O)N(C)C)C(C)C)cc1 (configuration not stated) | 30.77
O=C(O)C(F)(F)F.O=C(O)C(F)(F)F.c1ccc(CO[C@@H]2CN(Cc3nccs3)[C@@H]3COC[C@@H]32)nc1 | 32.68

Structure (SMILES) | Percent Effect [%]
COc1ccccc1CC(=O)NCc1c(C)nc2cc(=O)[nH]n2c1C | 71.9
CCn1cc2c(n1)CN(CC1CC1)CC2COCC1CC1.O=C(O)C(F)(F)F (configuration not stated) | 0.92
CCOc1cc(C)nc(N2CCN(C(=O)c3cc(C)on3)CC2)n1 | -16.01
CNc1cncc(C2CCCN2Cc2ccccc2OCC(=O)O)n1 (configuration not stated) | 2.446
CN(C)[C@@H]1CN(C(=O)Cc2cccc(F)c2)[C@@H]2CCCO[C@H]12.O=C(O)C(F)(F)F | -1.237
Cc1cc(=O)n(CC(=O)NCCC(C)C)c(-c2cccc(Cl)c2)n1 | 9.879
CN(C)C(=O)N1C[C@@H]2CC[C@H](C1)N(S(=O)(=O)c1cccnc1)C2 | -21.11
CC1CN(Cc2nccn2C)CCN1c1ccc2nncn2n1 (configuration not stated) | -15.38
CNC(=O)c1cccc(CNC(C)c2ccc(F)cc2N(C)C)c1 (configuration not stated) | 101.5
O=CO.c1nc(CN2CCCC(Cc3ccc(NC4CCCC4)nn3)C2)c[nH]1 (configuration not stated) | 20.05
CC(Nc1cccc(COCc2ccco2)c1)C(=O)NC(N)=O (configuration not stated) | 0.6149
Cc1ccc(CN2CCC3(CCCN(Cc4ccc(F)c(F)c4)C3)C2)o1 (configuration not stated) | 10.97
Cc1ccccc1C1CCN(CCn2cc(-c3nccn3C)nn2)C1 (configuration not stated) | 32.84
N#Cc1cccc(C(=O)N2CC[C@H]3[C@H]2CCN3CC2CC2)c1.O=C(O)C(F)(F)F | -24.15
c1csc(N2CCCN(Cc3noc(C4CC4)n3)CC2)n1 | -6.96
O=C(Cn1cccnc1=O)NC(Cc1ccsc1)c1ccccn1 (configuration not stated) | 17.67
Cc1cnc(CN2CCN(c3ccc4nncn4n3)C(C)C2)cn1 (configuration not stated) | -3.544
Cc1nnc(N2CCCC3(CN(Cc4ccc(F)cc4)CCO3)C2)o1.O=C(O)C(F)(F)F (configuration not stated) | -29.82
CN1CCCN(C(=O)c2cnsn2)c2cc(Cl)ccc21 | -8.8
Cn1cc(-c2nc(CN3CCc4c(ncn4C4CC4)C3)cs2)cn1 | 19.08
O=c1[nH]c(N2CCCCC2)nc2c1CCN(Cc1cccnc1)C2 | -9.833
Cc1nc(N2CCOCC2)nc2c1CCN(Cc1cccnc1)CC2.O=C(O)C(F)(F)F | 5.04
OC(CN(Cc1ccccc1)Cc1cscn1)c1cccs1 (configuration not stated) | 5.463

Structure (SMILES) | Percent Effect [%]
CC(C)C[C@H](N)COc1cccc(F)c1Oc1ccc(Cl)cc1 | 105.7
COc1ccccc1N1CCC(CNCc2cccc(O)c2)C1 (configuration not stated) | 14.53
CN(C)C(=O)c1nn(C)c2c1CN(Cc1ccc(F)cc1)C2.O=C(O)C(F)(F)F | -35.3
O=S(=O)(c1ccccc1)N1C(CN2CCOCC2)[C@]2(O)CC[C@H]1CC2 (some centres not stated) | -28.69
Cc1noc(C)c1CN1C[C@@H]2COC[C@H](C(=O)N3CCCCO3)[C@@H]2C1.O=C(O)C(F)(F)F | 10.78
Cc1cccn2cc(CN3CCCC(O)C3)nc12 (configuration not stated) | -6.265
CC[C@H]1CN2CC[C@H]1C[C@@H]2CNCc1ccc(OC(F)(F)F)cc1 | 100.5
Cc1ccc(C(=O)N2Cc3c(CN4CCCCC4)nn(C)c3C2)cc1F.O=C(O)C(F)(F)F | -32.35
CC(=O)NC1CCN(c2cnc(C3CCNCC3)cn2)CC1.Cl | -24.22
Cc1cnc(N2CCC3(CCCN3C(=O)c3ccco3)CC2)nc1.O=C(O)C(F)(F)F | 2.375
OCC1CCCN1c1cc(N2CCC(OC3CCCC3)CC2)ncn1 (configuration not stated) | 105.5
CS(=O)(=O)Cc1ccc(Cl)cc1NCc1cccc(F)c1F | 57.79
O=C(c1ccco1)N1C(CN2CCOCC2)[C@]2(O)CC[C@H]1CC2 (some centres not stated) | 30.59
OC1CCN(CCNc2ncc3c(n2)CCN3c2ccccc2)CC1 | -5.755
CC(C)c1nn(C)cc1CNC1CCOc2ccccc21.Cl (configuration not stated) | -5.42
Cc1nc(COC[C@H]2CCC[C@@]23CN(C(C)C)CCO3)cs1.O=C(O)C(F)(F)F | -25.66
COCCN1CCC(c2nc3ccc(NC4CCC4)cn3n2)CC1.O=C(O)C(F)(F)F | 43.84
CCOCCNc1nc(C2CCCC2)nc2c1cnn2C | 10.38
CC(C)c1cc(CN2CCNCC2)no1 | 100.9
CNC(=O)CN1CCOCC2(CCCN(CCc3ccccc3)C2)C1.O=C(O)C(F)(F)F.O=C(O)C(F)(F)F (configuration not stated) | -11.41
NC(=O)c1ccc(S(=O)(=O)NCCc2ccccn2)cc1 | 2.755
Cc1ccc(CN2CCc3onc(C(=O)Nc4cccnc4)c3C2)o1.O=C(O)C(F)(F)F.O=C(O)C(F)(F)F | 26.18
CC(C)CC(NCc1cccs1)c1ccccn1 (configuration not stated) | 99.48

Structure (SMILES) | Percent Effect [%]
Cn1ccc(C(=O)N2CCCC(c3cc(O)n(C)n3)C2)n1 (configuration not stated) | -7.619
COCC(C)NC(=O)c1cn(C(C)(C)C)c2ncccc12 (configuration not stated) | -8.611
Cc1cc2n(n1)CC(CNC1CCN(Cc3ccncc3)CC1)CN2 (configuration not stated) | -16.93
c1ccc2sc(N3CCN(c4ncnc5c4CCC5)CC3)nc2c1 | -9.42
Cc1cnn(CC2CCCN2Cc2nc3ccccc3c(=O)[nH]2)c1 (configuration not stated) | 89.62
CCCS(=O)(=O)N1C[C@@H](Oc2ncccc2F)[C@H]2OCCC[C@H]21.O=C(O)C(F)(F)F | -14.35
CN(C)c1cccc(CNC(=O)Nc2ccc3[nH]nnc3c2)n1 | -8.207
CC(C)OCCCN(Cc1cnn(C)c1)Cc1ccccn1.O=C(O)CC(O)(CC(=O)O)C(=O)O | -10.12
O=C(NC1CCC1)[C@H]1C[C@@H]2CN(C(=O)Nc3ccc(F)cc3)C[C@H]1O2 | -5.328
c1ccc(Cn2ccnc2CNC2CCCOc3ccccc32)cc1 (configuration not stated) | 104.4
Cc1nnc(NC(=O)CN2CCCC(c3ccn[nH]3)C2)s1 (configuration not stated) | 101.7
COc1ncccc1CNC1CCc2c(ccc(=O)n2C)C1.O=C(O)C(F)(F)F.O=C(O)C(F)(F)F (configuration not stated) | 17.68
COCCCN(Cc1ccccn1)Cc1ccnn1C1CCCCO1.O=C(O)CC(O)(CC(=O)O)C(=O)O (configuration not stated) | -20.24
Cc1cccc(CN2CCc3onc(Cn4cccc4)c3C2)n1.O=C(O)C(F)(F)F | 14.85
CN1CCN(Cc2cn3c(n2)CN(Cc2cccc(F)c2)CC3)CC1.O=C(O)C(F)(F)F.O=C(O)C(F)(F)F.O=C(O)C(F)(F)F | -2.625
Cc1cc(CCC2CN(CC3(O)CCCCC3)CCO2)ncn1 (configuration not stated) | -44.25
Cn1ccc(-c2cc(C(=O)N3CCC(C(N)=O)CC3)c3ccccn23)n1 | 6.568
Cc1c(C2CCCN(C(=O)c3ccncc3)C2)n2c(nc1=O)CCC2.Cl (configuration not stated) | -13.79
COCCN1CCC12CCN(C(=O)c1ccc(C)nc1)C2.O=C(O)C(F)(F)F (configuration not stated) | 29.56
C[C@H]1CN(c2ccccn2)C[C@@]12CCN(c1cccnc1)C2=O.O=C(O)C(F)(F)F.O=C(O)C(F)(F)F | 11.35
Cc1nn(C)c2nc(-c3ccccn3)nc(NCCCOC(C)C)c12 | 98.39
NC(=O)CN1CCCC1c1csc(Nc2cnccn2)n1 (configuration not stated) | 58.45
CCc1ncc(C(=O)N2CC[C@@H]3CC[C@H](C2)N3C)cn1 | -16.81
